# Results reported in paper PMC7862700, “An all-to-all approach to the identification of sequence-specific readers for epigenetic DNA modifications on cytosine”.
# Assays:
# Test in all cases: DAPPL (digital affinity profiling via proximity ligation, sequencing); 10 mM Tris-HCl pH 7.5, 50 mM NaCl, 1 mM DTT, 4% glycerol, room temperature, 30 min; GST-TFs on glutathione beads, 16-mer random dsDNA library, 0.1% formaldehyde crosslink after washing; high values mean tight binding
# [1] = biological target: T1, FLI1 (Homo sapiens, UniProt Q01543 1-452); conditions: protein: recombinant; tags: N-terminal GST; dsDNA, one strand shown
# T1 sequence: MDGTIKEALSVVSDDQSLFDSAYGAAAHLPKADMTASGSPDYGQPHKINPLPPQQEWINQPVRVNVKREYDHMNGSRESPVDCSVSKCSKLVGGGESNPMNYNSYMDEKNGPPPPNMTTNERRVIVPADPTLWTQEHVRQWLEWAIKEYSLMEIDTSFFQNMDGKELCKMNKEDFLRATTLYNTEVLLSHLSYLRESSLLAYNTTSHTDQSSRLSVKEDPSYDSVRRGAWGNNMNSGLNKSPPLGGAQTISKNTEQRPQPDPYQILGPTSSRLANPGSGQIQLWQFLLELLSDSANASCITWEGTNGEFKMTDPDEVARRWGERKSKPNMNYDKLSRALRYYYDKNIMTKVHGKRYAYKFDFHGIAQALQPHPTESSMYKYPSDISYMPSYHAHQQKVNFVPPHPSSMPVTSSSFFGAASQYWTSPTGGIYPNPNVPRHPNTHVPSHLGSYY
# Method in brief: (§1)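 Human transcription factors fused to GST were expressed in yeast, captured on glutathione beads, given DNA barcodes and pooled with a GST-only negative control. Pools were incubated with 200 nmole of a 16-mer random double-stranded DNA library in Tris/NaCl/DTT/glycerol buffer at room temperature for 30 min. They were then washed, crosslinked with 0.1% formaldehyde, proximity-ligated (BsaI/T4 ligase, 1 h, 37 °C), PCR-amplified and sequenced on an Illumina NextSeq500. Binding signal is each 6-mer's read frequency for a factor divided by its frequency for the GST control.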
# [2] = biological target: T2, ELK1 (Homo sapiens, UniProt P19419 1-428); conditions: protein: recombinant; tags: N-terminal GST; dsDNA, one strand shown
# T2 sequence: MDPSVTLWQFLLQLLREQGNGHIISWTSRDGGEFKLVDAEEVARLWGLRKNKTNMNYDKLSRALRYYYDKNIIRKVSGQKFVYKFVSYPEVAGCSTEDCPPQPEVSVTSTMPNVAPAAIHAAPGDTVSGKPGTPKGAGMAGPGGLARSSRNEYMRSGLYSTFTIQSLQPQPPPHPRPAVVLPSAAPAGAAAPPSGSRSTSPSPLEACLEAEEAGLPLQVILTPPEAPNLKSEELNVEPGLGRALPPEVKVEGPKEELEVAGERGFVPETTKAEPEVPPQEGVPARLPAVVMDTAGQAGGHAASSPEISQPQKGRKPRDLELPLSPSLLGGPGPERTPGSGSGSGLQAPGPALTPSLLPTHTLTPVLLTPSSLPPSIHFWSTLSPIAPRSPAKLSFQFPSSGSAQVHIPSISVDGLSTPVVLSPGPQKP
# Method in brief: as §1
# [3] = biological target: T3, GABPA (Homo sapiens, UniProt Q06546 1-454); conditions: protein: recombinant; tags: N-terminal GST; dsDNA, one strand shown
# T3 sequence: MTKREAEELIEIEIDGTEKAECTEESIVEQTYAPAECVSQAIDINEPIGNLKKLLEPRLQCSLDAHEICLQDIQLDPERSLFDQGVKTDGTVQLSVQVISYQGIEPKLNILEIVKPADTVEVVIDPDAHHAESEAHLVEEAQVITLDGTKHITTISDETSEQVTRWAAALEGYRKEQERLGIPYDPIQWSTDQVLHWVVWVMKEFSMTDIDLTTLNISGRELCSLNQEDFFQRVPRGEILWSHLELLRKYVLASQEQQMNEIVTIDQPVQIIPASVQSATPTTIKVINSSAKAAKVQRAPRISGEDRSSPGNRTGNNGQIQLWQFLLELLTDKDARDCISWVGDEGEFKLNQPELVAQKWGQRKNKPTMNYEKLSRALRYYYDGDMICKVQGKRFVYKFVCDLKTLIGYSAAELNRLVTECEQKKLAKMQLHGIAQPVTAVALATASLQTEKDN
# Method in brief: as §1
# [4] = biological target: T4, ERG (Homo sapiens, UniProt P11308 1-479); conditions: protein: recombinant; tags: N-terminal GST; dsDNA, one strand shown
# T4 sequence: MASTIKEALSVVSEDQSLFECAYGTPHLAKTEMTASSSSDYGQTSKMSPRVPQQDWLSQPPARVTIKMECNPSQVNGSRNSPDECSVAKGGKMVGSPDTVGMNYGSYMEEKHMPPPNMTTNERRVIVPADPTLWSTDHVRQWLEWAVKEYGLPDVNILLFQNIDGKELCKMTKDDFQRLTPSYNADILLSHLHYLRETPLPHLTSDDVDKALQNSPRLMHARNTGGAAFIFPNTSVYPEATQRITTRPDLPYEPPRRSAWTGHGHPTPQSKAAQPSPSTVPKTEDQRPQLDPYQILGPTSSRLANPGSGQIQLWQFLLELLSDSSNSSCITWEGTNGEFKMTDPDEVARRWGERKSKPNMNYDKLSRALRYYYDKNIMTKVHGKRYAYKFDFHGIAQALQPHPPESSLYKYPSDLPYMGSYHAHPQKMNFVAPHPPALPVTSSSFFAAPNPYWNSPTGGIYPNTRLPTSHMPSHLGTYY
# Method in brief: as §1
# [5] = biological target: ELF1 (Homo sapiens, UniProt P32519 1-619); conditions: protein: recombinant; tags: N-terminal GST; dsDNA, one strand shown
# Sequence of ELF1 (P32519 whole entry): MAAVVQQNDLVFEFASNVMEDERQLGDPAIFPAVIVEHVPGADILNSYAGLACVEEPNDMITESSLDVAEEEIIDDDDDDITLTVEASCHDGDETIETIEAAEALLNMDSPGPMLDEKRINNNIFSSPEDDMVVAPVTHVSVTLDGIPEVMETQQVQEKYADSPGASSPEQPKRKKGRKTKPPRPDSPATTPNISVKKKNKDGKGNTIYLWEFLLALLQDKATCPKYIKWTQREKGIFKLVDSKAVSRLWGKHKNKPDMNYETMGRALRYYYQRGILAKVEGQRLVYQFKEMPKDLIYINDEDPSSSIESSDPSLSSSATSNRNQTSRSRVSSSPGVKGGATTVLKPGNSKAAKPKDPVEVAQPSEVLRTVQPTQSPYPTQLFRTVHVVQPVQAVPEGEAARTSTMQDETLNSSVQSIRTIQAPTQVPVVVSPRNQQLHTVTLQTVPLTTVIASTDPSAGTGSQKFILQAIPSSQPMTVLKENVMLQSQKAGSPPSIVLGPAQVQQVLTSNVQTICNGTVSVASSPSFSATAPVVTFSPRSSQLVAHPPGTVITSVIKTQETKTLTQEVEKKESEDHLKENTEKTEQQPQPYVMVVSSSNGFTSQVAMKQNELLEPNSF
# Method in brief: as §1
# [6] = biological target: T5, EHF (Homo sapiens, UniProt Q9NZC4 1-300); conditions: protein: recombinant; tags: N-terminal GST; dsDNA, one strand shown
# T5 sequence: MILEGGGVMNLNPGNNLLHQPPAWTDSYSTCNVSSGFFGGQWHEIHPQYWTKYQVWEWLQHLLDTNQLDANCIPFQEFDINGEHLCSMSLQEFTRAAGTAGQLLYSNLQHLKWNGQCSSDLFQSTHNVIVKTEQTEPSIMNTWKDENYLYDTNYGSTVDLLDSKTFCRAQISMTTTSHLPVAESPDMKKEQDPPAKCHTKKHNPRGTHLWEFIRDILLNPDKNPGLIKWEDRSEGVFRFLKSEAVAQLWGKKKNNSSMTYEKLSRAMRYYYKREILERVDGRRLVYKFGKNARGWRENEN
# Method in brief: as §1
# [7] = biological target: SPI1 (Homo sapiens, UniProt P17947 1-270); conditions: protein: recombinant; tags: N-terminal GST; dsDNA, one strand shown
# Method in brief: as §1
# [8] = biological target: SPIB (Homo sapiens, UniProt Q01892 1-262); conditions: protein: recombinant; tags: N-terminal GST; dsDNA, one strand shown
# Sequence of SPIB (Q01892 whole entry): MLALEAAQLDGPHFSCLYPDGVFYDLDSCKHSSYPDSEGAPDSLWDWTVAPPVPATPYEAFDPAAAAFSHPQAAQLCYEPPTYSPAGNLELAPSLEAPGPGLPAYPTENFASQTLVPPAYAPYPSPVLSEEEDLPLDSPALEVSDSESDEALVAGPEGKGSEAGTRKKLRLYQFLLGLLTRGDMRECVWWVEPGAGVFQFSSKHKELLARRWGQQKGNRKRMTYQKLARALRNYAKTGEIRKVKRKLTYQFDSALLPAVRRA
# Method in brief: as §1
# [9] = biological target: T6, ELK3 (Homo sapiens, UniProt P41970 1-407); conditions: protein: recombinant; tags: N-terminal GST; dsDNA, one strand shown
# T6 sequence: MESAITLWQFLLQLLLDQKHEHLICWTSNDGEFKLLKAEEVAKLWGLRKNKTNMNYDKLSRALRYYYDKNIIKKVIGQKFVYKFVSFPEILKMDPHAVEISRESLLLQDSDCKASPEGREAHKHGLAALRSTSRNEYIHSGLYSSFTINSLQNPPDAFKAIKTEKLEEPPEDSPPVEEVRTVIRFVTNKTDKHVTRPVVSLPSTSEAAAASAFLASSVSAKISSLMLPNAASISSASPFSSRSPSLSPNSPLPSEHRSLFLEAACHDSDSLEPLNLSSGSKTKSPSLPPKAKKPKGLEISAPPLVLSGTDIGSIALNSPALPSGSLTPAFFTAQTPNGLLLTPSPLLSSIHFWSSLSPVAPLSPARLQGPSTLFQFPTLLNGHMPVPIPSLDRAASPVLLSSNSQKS
# Method in brief: as §1
# [10] = biological target: T7, FEV (Homo sapiens, UniProt Q99581 1-238); conditions: protein: recombinant; tags: N-terminal GST; dsDNA, one strand shown
# T7 sequence: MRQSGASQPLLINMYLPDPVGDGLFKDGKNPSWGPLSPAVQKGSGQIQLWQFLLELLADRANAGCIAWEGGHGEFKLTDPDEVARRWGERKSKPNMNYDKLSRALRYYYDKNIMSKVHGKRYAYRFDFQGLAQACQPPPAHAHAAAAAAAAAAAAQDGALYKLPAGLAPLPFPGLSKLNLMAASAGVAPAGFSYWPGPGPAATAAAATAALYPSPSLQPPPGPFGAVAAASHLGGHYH
# Method in brief: as §1
# [11] = biological target: ETV5 (Homo sapiens, UniProt P41161 1-510); conditions: protein: recombinant; tags: N-terminal GST; dsDNA, one strand shown
# Sequence of ETV5 (P41161 whole entry): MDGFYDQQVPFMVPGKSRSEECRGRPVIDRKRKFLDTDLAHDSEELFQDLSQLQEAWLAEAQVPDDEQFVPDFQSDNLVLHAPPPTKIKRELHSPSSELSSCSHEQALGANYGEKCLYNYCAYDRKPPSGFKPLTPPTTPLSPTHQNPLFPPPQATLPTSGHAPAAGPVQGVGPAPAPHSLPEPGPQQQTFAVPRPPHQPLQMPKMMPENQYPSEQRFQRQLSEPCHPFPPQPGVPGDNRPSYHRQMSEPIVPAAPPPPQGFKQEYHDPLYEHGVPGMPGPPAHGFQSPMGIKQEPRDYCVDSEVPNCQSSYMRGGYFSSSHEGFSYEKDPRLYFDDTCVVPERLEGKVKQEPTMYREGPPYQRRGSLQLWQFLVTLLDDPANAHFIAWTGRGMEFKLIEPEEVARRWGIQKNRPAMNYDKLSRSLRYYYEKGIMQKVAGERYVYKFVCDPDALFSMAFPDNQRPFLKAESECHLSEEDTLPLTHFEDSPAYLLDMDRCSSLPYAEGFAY
# Method in brief: as §1
# [12] = biological target: HSF1 (Homo sapiens, UniProt Q00613 1-529); conditions: protein: recombinant; tags: N-terminal GST; chain copies: 3; dsDNA, one strand shown
# Sequence of HSF1 (Q00613 whole entry): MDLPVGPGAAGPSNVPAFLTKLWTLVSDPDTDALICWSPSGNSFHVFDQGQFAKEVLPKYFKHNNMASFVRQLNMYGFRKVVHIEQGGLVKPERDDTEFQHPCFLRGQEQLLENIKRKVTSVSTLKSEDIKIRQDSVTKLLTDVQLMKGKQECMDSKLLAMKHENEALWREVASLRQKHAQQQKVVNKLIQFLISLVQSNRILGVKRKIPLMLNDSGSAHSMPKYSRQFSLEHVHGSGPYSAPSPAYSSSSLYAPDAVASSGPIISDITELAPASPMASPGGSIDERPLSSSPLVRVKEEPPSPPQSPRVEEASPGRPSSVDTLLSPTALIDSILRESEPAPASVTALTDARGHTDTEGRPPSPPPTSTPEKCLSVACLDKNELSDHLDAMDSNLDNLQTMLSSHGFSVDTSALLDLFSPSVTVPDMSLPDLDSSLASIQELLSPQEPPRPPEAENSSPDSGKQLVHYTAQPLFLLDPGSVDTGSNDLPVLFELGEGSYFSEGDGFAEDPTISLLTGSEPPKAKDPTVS
# Method in brief: as §1
# [13] = biological target: T8, SPIC (Homo sapiens, UniProt Q8N5J4 1-248); conditions: protein: recombinant; tags: N-terminal GST; dsDNA, one strand shown
# T8 sequence: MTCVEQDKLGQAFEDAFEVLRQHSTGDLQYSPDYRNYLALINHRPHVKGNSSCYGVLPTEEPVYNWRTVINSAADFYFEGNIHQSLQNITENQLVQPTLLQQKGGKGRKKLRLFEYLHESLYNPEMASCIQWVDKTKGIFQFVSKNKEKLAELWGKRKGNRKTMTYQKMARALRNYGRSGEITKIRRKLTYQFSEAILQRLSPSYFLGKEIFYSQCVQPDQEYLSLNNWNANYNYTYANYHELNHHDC
# Method in brief: as §1
# [14] = biological target: ELF4 (Homo sapiens, UniProt Q99607 1-663); conditions: protein: recombinant; tags: N-terminal GST; dsDNA, one strand shown
# Sequence of ELF4 (Q99607 whole entry): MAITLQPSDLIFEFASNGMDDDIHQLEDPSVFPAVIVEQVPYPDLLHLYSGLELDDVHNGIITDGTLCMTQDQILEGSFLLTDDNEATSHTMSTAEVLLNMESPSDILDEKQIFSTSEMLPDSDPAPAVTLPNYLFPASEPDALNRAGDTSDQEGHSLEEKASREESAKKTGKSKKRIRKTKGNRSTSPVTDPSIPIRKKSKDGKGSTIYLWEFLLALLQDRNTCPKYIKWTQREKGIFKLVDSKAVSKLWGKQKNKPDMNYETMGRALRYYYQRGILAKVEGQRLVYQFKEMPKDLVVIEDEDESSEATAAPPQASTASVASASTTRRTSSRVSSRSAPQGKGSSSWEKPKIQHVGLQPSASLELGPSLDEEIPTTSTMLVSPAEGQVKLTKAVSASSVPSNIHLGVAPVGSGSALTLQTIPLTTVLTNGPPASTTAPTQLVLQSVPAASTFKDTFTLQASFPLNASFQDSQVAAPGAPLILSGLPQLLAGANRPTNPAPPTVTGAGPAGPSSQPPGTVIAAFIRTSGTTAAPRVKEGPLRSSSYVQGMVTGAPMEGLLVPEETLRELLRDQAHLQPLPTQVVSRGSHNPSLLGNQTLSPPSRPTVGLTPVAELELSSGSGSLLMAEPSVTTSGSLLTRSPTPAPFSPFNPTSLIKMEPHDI
# Method in brief: as §1
# [15] = biological target: T9, ELK4 (Homo sapiens, UniProt P28324-2 1-405); conditions: protein: recombinant; tags: N-terminal GST; dsDNA, one strand shown
# T9 sequence: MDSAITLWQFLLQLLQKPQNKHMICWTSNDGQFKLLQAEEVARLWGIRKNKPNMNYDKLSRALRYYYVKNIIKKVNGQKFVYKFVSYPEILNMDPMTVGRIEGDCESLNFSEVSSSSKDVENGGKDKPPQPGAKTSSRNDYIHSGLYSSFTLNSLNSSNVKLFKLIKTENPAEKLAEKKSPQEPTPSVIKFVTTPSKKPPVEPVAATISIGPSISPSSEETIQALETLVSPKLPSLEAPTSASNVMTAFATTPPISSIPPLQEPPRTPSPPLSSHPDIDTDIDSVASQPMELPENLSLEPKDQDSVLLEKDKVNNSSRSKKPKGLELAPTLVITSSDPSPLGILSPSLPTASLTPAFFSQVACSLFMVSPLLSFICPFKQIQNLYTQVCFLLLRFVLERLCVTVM
# Method in brief: as §1
# [16] = biological target: T10, ETV2 (Homo sapiens, UniProt O00321 1-342); conditions: protein: recombinant; tags: N-terminal GST; dsDNA, one strand shown
# T10 sequence: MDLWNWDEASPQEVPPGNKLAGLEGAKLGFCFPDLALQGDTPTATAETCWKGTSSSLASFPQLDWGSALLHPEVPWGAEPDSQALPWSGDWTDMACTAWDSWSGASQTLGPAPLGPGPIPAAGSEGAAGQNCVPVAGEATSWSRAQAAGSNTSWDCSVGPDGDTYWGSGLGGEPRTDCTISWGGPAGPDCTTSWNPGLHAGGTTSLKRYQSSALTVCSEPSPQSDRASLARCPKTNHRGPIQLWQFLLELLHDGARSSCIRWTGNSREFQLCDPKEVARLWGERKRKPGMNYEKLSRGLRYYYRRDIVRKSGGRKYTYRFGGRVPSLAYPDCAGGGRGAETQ
# Method in brief: as §1
# [17] = biological target: T11, ELF3 (Homo sapiens, UniProt P78545 1-371); conditions: protein: recombinant; tags: N-terminal GST; dsDNA, one strand shown
# T11 sequence: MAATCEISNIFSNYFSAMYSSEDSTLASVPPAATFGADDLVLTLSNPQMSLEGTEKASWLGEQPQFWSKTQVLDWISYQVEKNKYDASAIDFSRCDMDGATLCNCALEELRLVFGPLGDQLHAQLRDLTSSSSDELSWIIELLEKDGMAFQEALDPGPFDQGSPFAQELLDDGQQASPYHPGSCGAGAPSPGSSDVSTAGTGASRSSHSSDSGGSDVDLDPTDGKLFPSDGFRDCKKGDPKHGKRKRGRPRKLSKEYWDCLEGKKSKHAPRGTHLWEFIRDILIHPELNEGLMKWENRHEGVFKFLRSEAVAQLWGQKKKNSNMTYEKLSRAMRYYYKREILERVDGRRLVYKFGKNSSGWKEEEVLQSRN
# Method in brief: as §1
# [18] = biological target: CRX (Homo sapiens, UniProt O43186 1-299); conditions: protein: recombinant; tags: N-terminal GST; dsDNA, one strand shown
# Sequence of CRX (O43186 whole entry): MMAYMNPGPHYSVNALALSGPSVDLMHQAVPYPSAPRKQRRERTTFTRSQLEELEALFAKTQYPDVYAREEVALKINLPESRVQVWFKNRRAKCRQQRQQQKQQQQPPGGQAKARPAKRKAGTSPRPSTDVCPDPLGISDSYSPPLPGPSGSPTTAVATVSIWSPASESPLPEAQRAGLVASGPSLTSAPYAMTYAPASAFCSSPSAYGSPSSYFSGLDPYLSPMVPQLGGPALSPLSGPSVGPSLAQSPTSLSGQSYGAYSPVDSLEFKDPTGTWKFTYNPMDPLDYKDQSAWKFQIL
# Method in brief: as §1
# [19] = biological target: ETV1 (Homo sapiens, UniProt P50549 1-477); conditions: protein: recombinant; tags: N-terminal GST; dsDNA, one strand shown
# Sequence of ETV1 (P50549 whole entry): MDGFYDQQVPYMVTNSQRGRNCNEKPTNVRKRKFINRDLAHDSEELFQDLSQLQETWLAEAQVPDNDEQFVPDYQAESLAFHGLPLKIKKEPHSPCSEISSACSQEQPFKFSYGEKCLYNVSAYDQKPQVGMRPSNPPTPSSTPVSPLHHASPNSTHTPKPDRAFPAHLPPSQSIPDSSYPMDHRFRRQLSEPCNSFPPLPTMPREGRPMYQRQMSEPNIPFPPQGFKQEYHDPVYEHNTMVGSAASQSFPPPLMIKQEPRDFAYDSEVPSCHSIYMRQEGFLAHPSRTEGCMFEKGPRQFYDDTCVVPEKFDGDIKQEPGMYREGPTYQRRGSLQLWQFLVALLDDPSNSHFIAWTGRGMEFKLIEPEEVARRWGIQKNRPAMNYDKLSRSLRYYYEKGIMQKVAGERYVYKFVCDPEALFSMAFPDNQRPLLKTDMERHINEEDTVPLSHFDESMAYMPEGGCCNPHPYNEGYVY
# Method in brief: as §1
sequence,measurement,setting,value
ACTACG,binding signal,[1],"1.33 fold enrichment (6-mer frequency, TF over GST control)"
same,binding signal,[2],"1.28 fold enrichment (6-mer frequency, TF over GST control)"
same,binding signal,[3],"1.32 fold enrichment (6-mer frequency, TF over GST control)"
same,binding signal,[4],"1.24 fold enrichment (6-mer frequency, TF over GST control)"
same,binding signal,[5],"1.34 fold enrichment (6-mer frequency, TF over GST control)"
same,binding signal,[6],"1.36 fold enrichment (6-mer frequency, TF over GST control)"
same,binding signal,[7],"1.26 fold enrichment (6-mer frequency, TF over GST control)"
same,binding signal,[8],"1.47 fold enrichment (6-mer frequency, TF over GST control)"
same,binding signal,[9],"1.32 fold enrichment (6-mer frequency, TF over GST control)"
same,binding signal,[10],"1.34 fold enrichment (6-mer frequency, TF over GST control)"
same,binding signal,[11],"1.27 fold enrichment (6-mer frequency, TF over GST control)"
same,binding signal,[12],"1.09 fold enrichment (6-mer frequency, TF over GST control)"
same,binding signal,[13],"1.12 fold enrichment (6-mer frequency, TF over GST control)"
same,binding signal,[14],"1.26 fold enrichment (6-mer frequency, TF over GST control)"
same,binding signal,[15],"1.32 fold enrichment (6-mer frequency, TF over GST control)"
same,binding signal,[16],"1.33 fold enrichment (6-mer frequency, TF over GST control)"
same,binding signal,[17],"1.28 fold enrichment (6-mer frequency, TF over GST control)"
same,binding signal,[18],"1.08 fold enrichment (6-mer frequency, TF over GST control)"
same,binding signal,[19],"1.25 fold enrichment (6-mer frequency, TF over GST control)"
